SNCA expr inh: SNCA gene expression inhibition; HEK-293 SNCA-luciferase knock-in, luminescence, 24 h; 140,000 tested, 0.17% active; AID 1671194; Potency, µM (titrated, usually from 57.2 µM), for inactives: top-dose activity change, negative = inhibition, usual class: inhibitors;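 also: potency is read from the fitted curve at half-maximal effect; plate controls were DMSO cells for no effect and cell-free wells for full effect; nearly all actives have a fitted effect of over 45% in size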
KDM5B inh: blocks human KDM5B histone demethylase activity; KDM5B demethylase, FDH-coupled NADH fluorescence (FDH is formaldehyde dehydrogenase); Potency, µM (titrated, usually from 57.7 µM), most hits filed as inhibitors; 220,000 tested, 2.6% active; AID 1347165; also: potency is read from the fitted curve at half-maximal effect; 0% is about no effect; nearly all actives have a fitted effect of over 70% in size
Target sequence (Q9UGL1 whole entry, looked up): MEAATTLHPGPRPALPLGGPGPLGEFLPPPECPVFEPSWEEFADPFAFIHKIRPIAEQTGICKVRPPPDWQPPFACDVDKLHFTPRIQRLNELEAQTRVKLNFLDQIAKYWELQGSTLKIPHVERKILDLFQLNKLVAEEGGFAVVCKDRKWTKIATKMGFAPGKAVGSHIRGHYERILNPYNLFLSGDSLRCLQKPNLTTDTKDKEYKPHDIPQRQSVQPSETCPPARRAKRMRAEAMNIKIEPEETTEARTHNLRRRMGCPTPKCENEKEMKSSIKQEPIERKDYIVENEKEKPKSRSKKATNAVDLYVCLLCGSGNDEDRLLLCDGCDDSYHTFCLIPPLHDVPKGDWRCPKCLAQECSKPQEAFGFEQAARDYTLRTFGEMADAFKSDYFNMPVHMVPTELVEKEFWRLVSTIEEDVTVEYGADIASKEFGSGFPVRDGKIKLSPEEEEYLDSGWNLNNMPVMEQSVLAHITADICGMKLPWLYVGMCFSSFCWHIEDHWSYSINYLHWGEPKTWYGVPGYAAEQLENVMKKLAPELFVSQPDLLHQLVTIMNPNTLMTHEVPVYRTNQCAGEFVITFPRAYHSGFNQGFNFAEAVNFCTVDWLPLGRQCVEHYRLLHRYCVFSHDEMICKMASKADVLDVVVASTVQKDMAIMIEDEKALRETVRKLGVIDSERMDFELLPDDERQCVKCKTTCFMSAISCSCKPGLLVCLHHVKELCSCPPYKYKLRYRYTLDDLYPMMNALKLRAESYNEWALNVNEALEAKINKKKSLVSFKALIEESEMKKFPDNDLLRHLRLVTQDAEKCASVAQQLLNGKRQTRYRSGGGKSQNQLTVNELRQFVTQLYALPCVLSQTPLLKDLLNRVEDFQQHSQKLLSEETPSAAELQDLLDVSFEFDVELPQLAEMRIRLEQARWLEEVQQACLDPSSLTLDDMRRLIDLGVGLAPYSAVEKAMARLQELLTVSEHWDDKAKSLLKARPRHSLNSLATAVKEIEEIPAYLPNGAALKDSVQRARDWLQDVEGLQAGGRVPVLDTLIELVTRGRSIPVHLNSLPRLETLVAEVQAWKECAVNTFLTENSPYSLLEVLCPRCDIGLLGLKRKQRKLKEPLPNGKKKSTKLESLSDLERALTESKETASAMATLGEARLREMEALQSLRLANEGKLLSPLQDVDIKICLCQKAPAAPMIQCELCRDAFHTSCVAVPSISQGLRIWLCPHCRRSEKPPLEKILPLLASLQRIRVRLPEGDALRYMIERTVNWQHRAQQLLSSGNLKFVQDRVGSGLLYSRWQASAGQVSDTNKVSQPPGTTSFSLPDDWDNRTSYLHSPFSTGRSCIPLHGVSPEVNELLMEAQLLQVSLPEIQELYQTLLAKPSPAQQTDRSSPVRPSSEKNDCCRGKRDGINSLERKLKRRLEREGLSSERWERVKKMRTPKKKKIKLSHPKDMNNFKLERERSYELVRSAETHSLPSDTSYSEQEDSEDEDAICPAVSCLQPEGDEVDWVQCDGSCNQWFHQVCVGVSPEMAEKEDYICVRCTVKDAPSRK
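Inhibition is measured as reduced NADH fluorescence generation from FDH coupling to formaldehyde release. Truncated KDM5BΔAP at 200 nM final acts on H3K4me3 peptide (12.5 µM in substrate mix) in pH 7.5 HEPES buffer with Tween-20, 30 min, room temperature.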
SNCA viab count: reduces viability of HEK-293 SNCA reporter cells; HEK-293-SNCA-luc viability, GF-AFC fluorescence, 24 h; Potency, µM (top dose mostly 57.1 µM), inactives show at the highest dose activity change, negative = cytotoxicity, most hits filed as cytotoxic; 150,000 tested, 0.12% active; AID 1671193;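 also: potency is read from the fitted curve at half-maximal effect; 0% = DMSO-treated cells and -100% = medium-only wells without cells; nearly all actives have a fitted effect of over 30% in size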
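Cytotoxicity counterscreen: after 24 h compound treatment of genome-edited SNCA-luciferase HEK-293 cells, live-cell protease substrate GF-AFC read by fluorescence after 30 min; activity scaled between DMSO (0%) and medium-only (-100%), curves Hill-fitted.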
IP6K1 inhibitor: IP6K1 kinase inhibition. IP6K1 kinase, ADP-Glo luminescence, 2 h; hits give low values. 140,000 tested, 0.81% active. activity change, % (series mostly up to about 58 µM). Q92551; in the data active = activity change below about -25%; also: % is scaled to controls: 0 for no effect and ±100 for the full control effect
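ADP-Glo luminescence measures ADP made by human IP6K1 during a 2 h RT reaction with ATP/IP6 (mix at 1.3 mM/130 uM); top library doses 57.5 and 19.1 uM final.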
Starred values were filed as active, the others as inactive; [ ] = remark or other dose. Compounds with a hit are over-represented: about 2.9% of the library has one in this group of screens. Unless noted, calls follow the shape of the dose curve; as a rule, active = well fitted curve in the direction sought with a large enough effect; inconclusive = small, poorly fitted or top-dose-only effect, or another doubt; inactive = no such curve, though single readings can be large; an effect the other way counts as inactive or inconclusive.

`CC(=O)Nc1ccc(-n2c(CCC(=O)O)ccc2-c2ccc(C)cc2)cc1` gave SNCA expr inh -17%, KDM5B inh inconclusive, SNCA viab count -2% and IP6K1 inhibitor 16.
CCc1noc(-c2cccn3c(CNC(=O)c4cc(F)ccc4F)nnc23)n1 was read as SNCA expr inh 18%, KDM5B inh 28µM*, SNCA viab count 8% and IP6K1 inhibitor 8.
CC1(C(=O)Nc2ccc(F)cc2)CN(Cc2ccccc2)Cc2ccc(N3CCOCC3)nc21 (stereo not drawn) was read as SNCA expr inh inconclusive, KDM5B inh 32µM*, SNCA viab count -16% and IP6K1 inhibitor -6.
`CC(=O)NCC(=O)N1Cc2ccccc2CC2(CCCN(CC3CCNC3)C2)C1` (stereo not drawn) gave SNCA expr inh 5%, KDM5B inh inconclusive, SNCA viab count 4% and IP6K1 inhibitor 7.
O=c1[nH]c(C2CCCN(Cc3cccc(-c4ccsc4)c3)C2)nc2ccc(F)cc12 (stereo not drawn) was read as SNCA expr inh -28%, KDM5B inh inconclusive, SNCA viab count -26% and IP6K1 inhibitor 7.
`CCC(O)CNc1ccc(-c2nc(COC)no2)cn1` (stereo not drawn) gave SNCA expr inh 53%, KDM5B inh 32µM*, SNCA viab count 13% and IP6K1 inhibitor 5.
For COc1ccc(C(=O)NCC2Cn3cccc3CN2Cc2cccnc2)cc1 (stereo not drawn) the results were SNCA expr inh -17%, KDM5B inh 13µM*, SNCA viab count -7% and IP6K1 inhibitor -15.
For CC(OC(=O)c1ccc(CCNS(C)(=O)=O)cc1)C(=O)N(C)C1CCCCC1 (stereo not drawn) the results were KDM5B inh inactive.
`O=S(=O)(NC1=NCN(Cc2cccnc2)CN1)c1ccc(Cl)cc1` gave KDM5B inh inactive.
Cc1ccc(C(=O)Oc2c(S(=O)(=O)c3ccccc3)c(C)nn2-c2ccccc2)cc1 was read as SNCA expr inh 9%, KDM5B inh inconclusive, SNCA viab count 0% and IP6K1 inhibitor -22.
CCCC(=O)n1ccn(S(=O)(=O)c2ccc(C)cc2)c1=O was read as KDM5B inh inactive.
Screening O=C1CC2(CCN(S(=O)(=O)c3cccs3)CC2)Oc2ccccc21 returned SNCA expr inh inconclusive, KDM5B inh 18µM*, SNCA viab count -7% and IP6K1 inhibitor 3.
`COc1cccc(-c2cc3c(=O)n(CCNC(=O)c4cc(C)cc(C)c4)ccn3n2)c1` gave SNCA expr inh 41%, KDM5B inh 32µM*, SNCA viab count -13% and IP6K1 inhibitor -12.
Cc1cc(C)cc(-c2[nH]nc3ncc(-c4ccsc4)nc23)c1 was read as SNCA expr inh 16%[87.6 µM], KDM5B inh 28µM*, SNCA viab count inconclusive and IP6K1 inhibitor 31.
c1ccc(-c2cnc3n[nH]c(-c4ccccc4)c3n2)cc1 was read as SNCA expr inh -20%[87.6 µM], KDM5B inh inconclusive, SNCA viab count -23%[87.6 µM] and IP6K1 inhibitor 29.
`COc1ccc(CN2CCOc3nc(-c4cccc(C#N)c4)ncc3C2=O)cc1` gave SNCA expr inh 17%[87.6 µM], KDM5B inh inactive, SNCA viab count -4%[87.6 µM] and IP6K1 inhibitor 0.
For CC(C)CNC(=O)c1ccc2c(c1)C1(CCN(C)C1)CN2CC1CC1 (stereo not drawn) the results were SNCA expr inh 15%[87.6 µM], KDM5B inh 35µM*, SNCA viab count 6%[87.6 µM] and IP6K1 inhibitor 2.
`Cc1ccc(-c2cc3c(=O)n(CCNC(=O)c4cc(C5CC5)[nH]n4)ccn3n2)c(C)c1` gave SNCA expr inh 38%, KDM5B inh inactive, SNCA viab count -11% and IP6K1 inhibitor -4.
`COc1ccc(C(=O)NCc2nnc3ccc(-c4ccc(C)c(C)c4)nn23)cc1` gave SNCA expr inh 8%, KDM5B inh 20µM*, SNCA viab count -15% and IP6K1 inhibitor -3.
`Cc1ccc(NC(=O)CCCc2nc(-c3ccco3)no2)cc1Cl` gave SNCA expr inh 8%, KDM5B inh inactive, SNCA viab count 5% and IP6K1 inhibitor 11.
Screening COc1ccc(-c2nc(N3CCOCC3)cc3c2CN(Cc2cnn(C)c2)C3=O)cc1OC returned SNCA expr inh 36%, KDM5B inh inactive, SNCA viab count 14% and IP6K1 inhibitor 11.
Screening CCOc1ccc(-c2cc3c(=O)n(CCNC(=O)Cc4ccccc4C)ccn3n2)cc1 returned SNCA expr inh 19%, KDM5B inh 22µM*, SNCA viab count -2% and IP6K1 inhibitor -2.
`O=C(NCc1nnc2c(-c3nc(C4CC4)no3)cccn12)c1ccc(F)c(Cl)c1` gave SNCA expr inh -24%, KDM5B inh 28µM*, SNCA viab count 5% and IP6K1 inhibitor 20.
For CCCC(=O)N1CCC(O)(c2ccccc2)[C@H](N2CCCC2)C1 (stereo partly drawn) the results were SNCA expr inh 3%, KDM5B inh 10µM*, SNCA viab count 1% and IP6K1 inhibitor 22.
For Cc1cc(CNC(=O)c2cc(-c3ccccc3)cc3c2OCCN3C)no1 the results were SNCA expr inh -21%[87.6 µM], KDM5B inh 40µM*, SNCA viab count -9%[87.6 µM] and IP6K1 inhibitor -23.
Screening O=C(NCCc1csc(-c2ncccn2)n1)C1NCCc2[nH]cnc21 (stereo not drawn) returned SNCA expr inh -6%, KDM5B inh inactive, SNCA viab count -11% and IP6K1 inhibitor -11.
Cc1c(-c2ccccc2F)[nH]c2ccc(CNC(=O)C3CCNC3)cc12 (stereo not drawn) was read as SNCA expr inh -7%, KDM5B inh 28µM*, SNCA viab count -3% and IP6K1 inhibitor -9.
`O=C(NCc1nnc2ccc(-c3ccccc3)nn12)c1ccccc1Cl` gave SNCA expr inh 5%, KDM5B inh 28µM*, SNCA viab count -18% and IP6K1 inhibitor 8.
`CC(C)CCNC(=O)C1(CCO)CCN(c2ncccn2)C1` (stereo not drawn) gave SNCA expr inh 4%, KDM5B inh 25µM*, SNCA viab count -5% and IP6K1 inhibitor -6.
Cc1ccccc1CC(=O)NCc1nnc2cc(-c3nc(C4CC4)no3)ccn12 was read as SNCA expr inh 114%, KDM5B inh 28µM*, SNCA viab count inconclusive and IP6K1 inhibitor -7.
`Cc1noc(-c2ccn3c(CNC(=O)c4cccc5[nH]ccc45)nnc3c2)n1` gave SNCA expr inh -2%, KDM5B inh 25µM*, SNCA viab count -8% and IP6K1 inhibitor 38.
Screening COC(=O)c1c(NC(=O)NCc2cccnc2)sc2c1CC(C)(C)OC2 returned KDM5B inh inactive.
CN(C)CCNC(=S)NC(c1ccc2c(c1)CCC2)c1cccs1 (stereo not drawn) was read as KDM5B inh inactive.
O=C(c1ccc2c(c1)OCO2)N1C[C@@H]2C[C@H](C1)c1ccc(-c3cccc(C(F)(F)F)c3)c(=O)n1C2 was read as SNCA expr inh -4%, KDM5B inh 28µM*, SNCA viab count 2% and IP6K1 inhibitor 3.
Screening CC(=O)Nc1ccc(CC(=O)N2CCc3c(nc4cc(-c5ccccc5Cl)[nH]n4c3=O)C2)cc1 returned SNCA expr inh 23%, KDM5B inh 25µM*, SNCA viab count 8% and IP6K1 inhibitor 31.
`COc1ccc(CNC(=O)[C@@H]2Cc3nc[nH]c3CN2C(=O)NC2CCCCC2)cc1` gave SNCA expr inh 34%[87.6 µM], KDM5B inh 32µM*, SNCA viab count 6%[87.6 µM] and IP6K1 inhibitor -3.
O=C(O)c1cccc2c1CCN2C(=O)Nc1ccc(F)cc1 was read as SNCA expr inh 0.89µM*, KDM5B inh inactive, SNCA viab count 9% and IP6K1 inhibitor -19.
`CCn1nc(C(=O)Nc2nccs2)c2ccccc2c1=O` gave KDM5B inh inactive.

Compound activity (PubChem BioAssay)
